Source: PubChem (The Scripps Research Institute Molecular Screening Center)
Most compounds without a hit are left out; they make up all but 3.5% or so of the library.
FBW7 activator: activators of human E3 ligase FBW7. 650,000 compounds, 0.13% hits. normalized activity (activation), % at 26.1 µM. AlphaScreen FBW7–phospho-cyclin E peptide binding, activator screen. Q969H0; in the data active means normalized activity above about 1.9%;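 further: purified mutant Fbw7 with reduced substrate affinity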
GPR151 ag: activators of human GPR151; activation, % at 11.2 µM; AID 1508602; Q8TDV0; PathHunter beta-arrestin GPR151 cells, luminescence; 650,000 compounds, 1% hits; in the data active means activation above about 4.9%;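 further: 0% = median of compound wells and 100% = cells with positive control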
Target sequence (Q8TDV0 whole entry, looked up): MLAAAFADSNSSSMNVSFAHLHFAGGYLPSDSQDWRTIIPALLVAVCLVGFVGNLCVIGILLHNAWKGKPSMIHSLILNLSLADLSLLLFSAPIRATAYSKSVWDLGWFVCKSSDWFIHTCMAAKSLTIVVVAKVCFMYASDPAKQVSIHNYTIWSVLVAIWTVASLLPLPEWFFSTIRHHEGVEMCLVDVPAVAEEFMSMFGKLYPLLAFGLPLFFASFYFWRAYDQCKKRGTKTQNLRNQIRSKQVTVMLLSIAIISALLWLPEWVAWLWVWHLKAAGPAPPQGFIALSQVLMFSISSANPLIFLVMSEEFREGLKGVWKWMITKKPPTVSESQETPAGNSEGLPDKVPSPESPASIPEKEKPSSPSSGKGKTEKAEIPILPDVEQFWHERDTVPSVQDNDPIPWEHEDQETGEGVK
TEAD-YAP block: TEAD-YAP interaction inhibition | HEK-TIYL cells, TEAD-Gal4/YAP UAS-luciferase luminescence | inhibition, % at 9.12 µM | 640,000 compounds, 1.4% hits | AID 1259422; in the data active means inhibition above about 32%;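 further: 0% = median of test compound wells and 100% = reference inhibitor wells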
MITF primary: inhibitors of human MITF; inhibition, % at 2.6 µM; AID 1259374; AlphaScreen MITF homodimerization, bead proximity signal; O75030; 650,000 compounds, 0.91% hits; in the data active means inhibition above about 50%;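 further: 0% = vehicle wells with protein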
MITF inh conf: confirmation of human MITF inhibitors | shares compounds with MITF primary | AlphaScreen MITF homodimerization, biotin/His-MITF beads | inhibition, % at 2.6 µM | 4,700 compounds, 16% hits | AID 1259372;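 active means inhibition above a cutoff derived from the DMSO control wells, cut at about 28% in these data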;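 further: 0% = MITF dimer wells with DMSO only; inhibitors lower the bead chemiluminescence by keeping MITF from dimerizing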
AS interf DR: optically interferes with AlphaScreen signal in dose response; shares compounds with MITF primary; AlphaScreen optical interference counterscreen, cell-free; IC50, µM; 480 compounds, 6% hits; AID 1259373; call rule not given here
AlphaScreen intf2: optically interferes with AlphaScreen signal; shares compounds with MITF primary; LysRS AlphaScreen counterscreen, signal interference, triplicate; inhibition, % at 2.6 µM; 4,700 compounds, 7.6% hits;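 active means inhibition above a cutoff derived from the DMSO control wells, cut at about 30% in these data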
* marks the source's active call; other numbers are inactive results.

How did CN1CCN(Cc2coc3c(Cl)cc(Cl)cc3c2=O)CC1 do in these assays?
FBW7 activator: 0.4; GPR151 ag: 1.0; TEAD-YAP block: -2.6; MITF primary: 64.5*; MITF inh conf: -0.3; AlphaScreen intf2: 1.1

How did COc1ccccc1N1CCN(S(=O)(=O)c2ccc(C)cc2)CC1 do in these assays?
FBW7 activator: 0.5; GPR151 ag: -0.2; TEAD-YAP block: -2.5; MITF primary: 16.8

What do the screens show for `CCOc1ccc(NC(=O)COc2ccc(C3C(C#N)=C(N)Oc4n[nH]c(C)c43)cc2)cc1` (stereo not drawn)?
FBW7 activator: -0.2; GPR151 ag: 0.3; TEAD-YAP block: -6.5; MITF primary: -2.0

What do the screens show for `CN(C)CCCn1c(SCc2ccccc2)nnc1-c1ccncc1`?
FBW7 activator: -0.1; GPR151 ag: 0.4; TEAD-YAP block: -8.3; MITF primary: 72.8*; MITF inh conf: 9.4; AlphaScreen intf2: 10.7

Results for CCS(=O)(=O)N1CCN(Cc2nc3ccc(OC)cc3[nH]2)CC1 ?
FBW7 activator: -0.5; GPR151 ag: -2.1; TEAD-YAP block: -7.1; MITF primary: 62.4*; MITF inh conf: 13.8; AlphaScreen intf2: 22.1

How did Cc1cc(NC2CC2)nc(-c2c(C)nn(C)c2C)n1 do in these assays?
FBW7 activator: -0.1; GPR151 ag: 0.0; TEAD-YAP block: -4.3; MITF primary: 9.9

Results for COc1cc(CN2CCN(C3CCN(Cc4ccccc4)CC3)CC2)cc(OC)c1O ?
FBW7 activator: 0.2; GPR151 ag: -1.3; TEAD-YAP block: 3.2; MITF primary: 62.9*; MITF inh conf: -6.0; AlphaScreen intf2: 6.8

What do the screens show for `CN1CCN(CCNC(=O)c2cccc(CN(C(=O)c3nc4ccc(-c5cn[nH]c5)cc4s3)C3CC3)c2)CC1`?
FBW7 activator: 1.6; GPR151 ag: 0.0; TEAD-YAP block: 49.7*; MITF primary: 77.5*; MITF inh conf: 71.6*; AS interf DR: >6.48; AlphaScreen intf2: -14.3

What do the screens show for `Cc1ccc(C(C)C)c(OCC(=O)N/N=C2\CCCC(=O)C2)c1`?
FBW7 activator: 0.1; GPR151 ag: 2.0; TEAD-YAP block: 1.9; MITF primary: 3.9

How did N#CC(C#N)=C1c2cc([N+](=O)[O-])ccc2-c2c1cccc2[N+](=O)[O-] do in these assays?
FBW7 activator: 0.2; GPR151 ag: -1.3; TEAD-YAP block: 16.9; MITF primary: 5.5

What do the screens show for `C=CCc1ccc(OCCNC)c(OC)c1`?
FBW7 activator: -0.1; GPR151 ag: 3.2; TEAD-YAP block: 2.1; MITF primary: 38.2

How did CCN(CC)C(=O)Cn1cnc2sc(C(=O)Nc3cc(OC)ccc3OC)c(C)c2c1=O do in these assays?
FBW7 activator: 0.0; GPR151 ag: -0.4; TEAD-YAP block: 0.0; MITF primary: 3.2

Results for COc1cc(N2CCN(C(=O)c3ccc(OC)c(OC)c3)CC2)nc(C)n1 ?
FBW7 activator: 0.1; GPR151 ag: 0.1; TEAD-YAP block: 7.8; MITF primary: 107.1*; MITF inh conf: -4.0; AlphaScreen intf2: -7.8

How did COc1nc(NCc2cccnc2)nc(-c2c(C)noc2C)n1 do in these assays?
FBW7 activator: -0.1; GPR151 ag: 0.8; TEAD-YAP block: 2.8; MITF primary: 1.5

Results for O=C1NC(=S)N/C1=C\c1ccc([N+](=O)[O-])o1 ?
FBW7 activator: -0.2; GPR151 ag: 0.7; TEAD-YAP block: -17.9; MITF primary: 67.5*; MITF inh conf: 67.3*; AS interf DR: >7.74; AlphaScreen intf2: 14.5

What do the screens show for `COc1cc(CO)ccc1OCC(=O)NC(C)(C)C`?
FBW7 activator: 0.0; GPR151 ag: 2.5; TEAD-YAP block: -7.4; MITF primary: -3.2

What do the screens show for `CN(Cc1ccccc1)C(=O)c1ccc(N2CC3CC(C2)c2cccc(=O)n2C3)c(NC(=O)c2cc3ccccc3oc2=O)c1` (stereo not drawn)?
FBW7 activator: -0.1; GPR151 ag: 2.4; TEAD-YAP block: -8.9; MITF primary: -9.0

What do the screens show for `O=C(c1ccccc1)c1ccc(OCCCN2CCCC2)cc1`?
FBW7 activator: 0.1; GPR151 ag: -1.5; TEAD-YAP block: 8.0; MITF primary: 53.3*; MITF inh conf: -0.1; AlphaScreen intf2: 0.1
